Results taken from PubChem BioAssay (NCI).
About 83,000 compounds went through this panel and 20% of them were active in at least one assay; those are over-represented in the sample as a whole.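 For each line, cells grew in 96-well plates with the test compound present at a single concentration for 48 hours.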 Values without a mark were called inactive. Activity calls are given as the source filed them. How the source made its calls: active means growth percent below 10; inactive means the rest.

Legend:
Assay in all cases: NCI-60 one-dose screen, 48 h (100 = growth as untreated, 0 = no growth, -100 = all killed)
Conditions in all cases: 10 µM unless noted
SK-MEL-2 melanoma = tested on: SK-MEL-2 melanoma
EKVX NSCLC = tested on: EKVX NSCLC
SN12C renal = tested on: SN12C renal
UO-31 renal = tested on: UO-31 renal
TK-10 renal = tested on: TK-10 renal
ACHN renal = tested on: ACHN renal
CAKI-1 renal = tested on: CAKI-1 renal
A498 renal = tested on: A498 renal
CCRF-CEM leukemia = tested on: CCRF-CEM leukemia
MOLT-4 leukemia = tested on: MOLT-4 leukemia

Compound | growth (SK-MEL-2 melanoma) | growth (EKVX NSCLC) | growth (SN12C renal) | growth (UO-31 renal) | growth (TK-10 renal) | growth (ACHN renal) | growth (CAKI-1 renal) | growth (A498 renal) | growth (CCRF-CEM leukemia) | growth (MOLT-4 leukemia)
O=C1/C(=C(/c2ccccc2)N2CCOCC2)Cc2ccccc21 | 90.4% | 38% | -42.6% (active) | -47.8% (active) | -16.7% (active) | -39.6% (active) | -43.5% (active) | 51.4% | 22.6% | 22.7%
COc1ccc(C2CC(c3ccc4ccccc4c3)=NN2/C=C2\SC(=S)N(NC(=O)Cc3ccccc3Nc3c(Cl)cccc3Cl)C2=O)cc1 (stereo not given) | 38.8% | 40.2% | 31.7% | 11.8% | 48.7% | 47.4% | 31.5% | -0.474% (active) | 6.24% (active) | 13.9%
CCCCCCN(CCCCCC)CCC(O)c1ccc2ccccc2c1 (stereo not given) | 86.1% | 71% | 58.6% | 38.4% | 72% | 68.7% | 53% | 48.3% | 41.8% | 45.7%
COc1cc(CNc2oc(-c3ccccc3)c(-c3ccccc3)c2C#N)cc(CN2CCN(C)CC2)c1O | 82.4% | 65.6% | 77.4% | 51.5% | 91.9% | 65.7% | 66% | -7.97% (active) | 45.6% | -13.7% (active)
C#CC(F)(F)[C@]1(O)CC[C@H]2[C@@H]3CCC4=CC(=O)CCC4=C3[C@@H](c3ccc(C4CC4)cc3)C[C@@]21C | 59.5% | -67.4% (active) | 60.3% | -84.8% (active) | 99.8% | 40.4% | -73.3% (active) | -5.83% (active) | -63% (active) | -6.54% (active)
COc1cccc(-c2nc3sccn3c2-c2ccnc(NCCCNS(=O)(=O)c3c(Cl)cccc3Cl)c2)c1 | 67.5% | 58.7% | 60.9% | 32.4% | 100% | 49.9% | 44.1% | 71.3% | 31.9% | 28.9%
COc1ccc(-n2nc(C)c3c(Nc4ccc(NC(=O)Nc5ccc(Cl)c(C(F)(F)F)c5)cc4)ncnc32)cc1 | -30.2% (active) | 6.63% (active) | 3.5% (active) | 4.67% (active) | 5.29% (active) | 1.09% (active) | -3.15% (active) | -3.28% (active) | 17.2% | 8.28% (active)
CSc1ccc(-c2n[nH]nc2-c2cc3ccccc3s2)cc1 | 33% | 73.2% | 59.9% | 52.3% | 84.2% | 64.7% | 49.1% | 46.8% | 52.6% | 10.1%
COc1ccccc1NS(=O)(=O)c1ccc2oc(SC(C)C)nc2c1 | 66.4% | 55.9% | 89.3% | 73.5% | 102% | 151% | 71.2% | 91.4% | 65% | 69.6%
COC[C@H](C)n1c(C2CCOCC2)nc2cnc3cc(-c4c(C)noc4C)c(OC)cc3c21 | 76.6% | 59.7% | 76.1% | 19.5% | 29.4% | 43.7% | 16.2% | 5.12% (active) | 61.4% | 42.2%
O=C(/C=C/c1cccc([N+](=O)[O-])c1)c1ccc(O)c(CN2CCN(c3cc4c(cc3F)c(=O)c(C(=O)O)cn4C3CC3)CC2)c1 | 88.3% | 52.8% | 32.5% | -29.7% (active) | 34.5% | 8.06% (active) | 42.3% | 97.2% | 0.194% (active) | 2.37% (active)
C#CCOc1ccc2ncnc(N3CCN(C(=O)CCl)CC3)c2c1 | 87.6% [8.25 µM] | 96.7% [8.25 µM] | 40.7% [8.25 µM] | 75.5% [8.25 µM] | 99.1% [8.25 µM] | -54.7% [8.25 µM] (active) | 109% [8.25 µM] | 110% [8.25 µM] | 10.7% [8.25 µM] | 67.1% [8.25 µM]
CCOC(=O)c1sc2nc(-c3cccc(O)c3)nc(N3CCOCC3)c2c1C | 78.9% | 36.1% | 50.7% | 25.4% | 79.1% | 58.3% | 72.3% | 97.8% | 42.2% | 29.1%
Cn1c(O)c(N=NC(=O)c2cc(-c3ccccc3)on2)c2ccccc21 | 95.3% | 88.5% | 100% | 88% | 125% | 100% | 90.4% | 85.8% | 108% | 105%
Cc1ccc(OC(=O)c2ccc(Cl)cc2)cc1 | 103% | 99.1% | 95.9% | 102% | 98.2% | 95.6% | 81.8% | 114% | 55.9% | 113%
CSc1nc(NCCN2CCOCC2)c(C#N)c(-c2cccc([N+](=O)[O-])c2)n1 | 109% | 87.3% | 95.7% | 82.5% | 135% | 93.7% | 86.4% | 55.7% | 102% | 98%
COc1ccc(-c2n[nH]nc2-c2csc3ccccc23)cc1OC | 15% | 45.8% | 34% | 35.1% | 53.2% | 37.7% | 23.2% | 1.02% (active) | 22.8% | 11%
Cc1cc(NS(=O)(=O)c2ccc(-c3cnc(C4CC4)o3)cc2)ccc1Cl | 45.3% | 28.5% | 48.4% | 46.5% | 54.3% | 40.4% | 34.7% | -17.8% (active) | 14.4% | 17.8%
C=CC(=O)Nc1cccc(-c2nc(SC)nc(Nc3ccccc3OC)c2C#N)c1 | 73.9% | 63.7% | 48.4% | 19.2% | 36.1% | 37.7% | 56.6% | 61.4% | 40.8% | 33.4%
OCc1ccc(N2CCc3cccc(F)c3C2)cc1Cl | 91.1% [0.1 µM] | 104% [0.1 µM] | 92.9% [0.1 µM] | 91.6% [0.1 µM] | -0.0842% [0.1 µM] (active) | 108% [0.1 µM] | 63.5% [0.1 µM] | -16.3% [0.1 µM] (active) | 96% [0.1 µM] | 100% [0.1 µM]
CCc1nnc(CNc2ccc(Cl)cc2)o1 | 90.6% | 91.3% | 95.8% | 73.7% | 114% | 86.8% | 89.9% | 106% | 114% | 89.7%
COc1ccc(/C=C/c2nc3ccccc3nc2/C=C/c2ccc(OC)cc2)cc1 | 101% | 96.2% | 101% | 84.7% | 95.8% | 97.6% | 86.4% | 83.9% | 98.2% | 99.1%
